Key:
Experiment in all cases: log2 ratio of Biotin-Ahx-Ub-VS probe labelling (fragment/DMSO); higher = less target engagement (more negative = stronger competition), active = hit call of the paper (q ≤ 0.05, log2 ratio ≤ -1)
Conditions in all cases: compound concentration: 200 uM; treatment time: 3 h
OTUD6B = target: T1, OTUD6B (UniProt Q8N6M0)
T1 sequence (whole entry): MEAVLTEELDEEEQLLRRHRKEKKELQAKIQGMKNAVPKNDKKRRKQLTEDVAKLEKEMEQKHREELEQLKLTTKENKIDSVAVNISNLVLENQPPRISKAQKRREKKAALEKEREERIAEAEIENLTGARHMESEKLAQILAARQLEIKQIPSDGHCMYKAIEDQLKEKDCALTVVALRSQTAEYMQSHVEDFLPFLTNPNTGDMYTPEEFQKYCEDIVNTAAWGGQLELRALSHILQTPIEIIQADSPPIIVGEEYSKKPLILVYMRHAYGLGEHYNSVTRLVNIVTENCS
In short: (§1)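 Each value is an average log2 ratio of fragment to vehicle, tested by unpaired t-test. The underlying Spectronaut label-free quantities were global-median-normalised, and only proteins with ≥2 unique peptides were included. Triplicate HEK293T lysate samples (495 µg) were exposed to fragment at 200 µM or vehicle for 3 h, then to Biotin-Ahx-Ub-VS at 0.5 µM final for 1 h, before NeutrAvidin enrichment of labelled DUBs, LysC and trypsin digestion, and diaPASEF LC-MS/MS.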

OTUD7B = target: T2, OTUD7B (UniProt Q6GQQ9)
T2 sequence (whole entry): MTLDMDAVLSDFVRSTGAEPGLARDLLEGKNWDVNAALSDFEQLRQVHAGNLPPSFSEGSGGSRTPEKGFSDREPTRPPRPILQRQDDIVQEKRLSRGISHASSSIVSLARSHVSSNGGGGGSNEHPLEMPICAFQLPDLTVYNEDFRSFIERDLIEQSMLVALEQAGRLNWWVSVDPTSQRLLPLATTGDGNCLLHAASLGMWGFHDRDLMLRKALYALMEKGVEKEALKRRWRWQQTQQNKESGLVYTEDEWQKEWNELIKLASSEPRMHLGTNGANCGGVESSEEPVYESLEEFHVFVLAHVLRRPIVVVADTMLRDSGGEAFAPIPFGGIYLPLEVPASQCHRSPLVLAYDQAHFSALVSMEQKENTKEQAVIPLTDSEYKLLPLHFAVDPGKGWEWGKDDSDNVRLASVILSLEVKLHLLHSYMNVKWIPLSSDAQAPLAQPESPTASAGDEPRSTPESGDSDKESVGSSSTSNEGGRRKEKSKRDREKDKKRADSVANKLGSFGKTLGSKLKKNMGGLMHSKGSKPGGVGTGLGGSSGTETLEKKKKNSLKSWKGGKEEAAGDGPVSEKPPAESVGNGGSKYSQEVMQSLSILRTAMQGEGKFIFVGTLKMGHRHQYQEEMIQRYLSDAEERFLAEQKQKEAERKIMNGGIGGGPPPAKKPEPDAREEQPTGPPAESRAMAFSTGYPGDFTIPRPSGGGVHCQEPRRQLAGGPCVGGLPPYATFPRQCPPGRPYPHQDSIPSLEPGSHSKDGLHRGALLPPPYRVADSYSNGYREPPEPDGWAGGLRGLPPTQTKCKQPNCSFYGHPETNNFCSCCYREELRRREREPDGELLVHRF
In short: as §1

PRPF8 = PRPF8 (UniProt Q6P2Q9)
In short: as §1

PSMD7 = target: T3, PSMD7 (UniProt P51665)
T3 sequence (whole entry): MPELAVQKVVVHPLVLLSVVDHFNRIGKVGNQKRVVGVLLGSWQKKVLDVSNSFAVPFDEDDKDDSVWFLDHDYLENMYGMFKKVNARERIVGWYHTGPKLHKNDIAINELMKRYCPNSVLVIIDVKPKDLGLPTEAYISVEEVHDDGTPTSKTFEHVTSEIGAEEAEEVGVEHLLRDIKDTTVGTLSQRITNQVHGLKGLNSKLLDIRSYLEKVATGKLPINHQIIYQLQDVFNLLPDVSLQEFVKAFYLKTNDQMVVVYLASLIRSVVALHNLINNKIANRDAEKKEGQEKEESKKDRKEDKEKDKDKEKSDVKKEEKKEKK
In short: as §1

UCHL1 = UCHL1 (UniProt P09936)
In short: as §1

UCHL3 = target: T4, UCHL3 (UniProt P15374)
T4 sequence (whole entry): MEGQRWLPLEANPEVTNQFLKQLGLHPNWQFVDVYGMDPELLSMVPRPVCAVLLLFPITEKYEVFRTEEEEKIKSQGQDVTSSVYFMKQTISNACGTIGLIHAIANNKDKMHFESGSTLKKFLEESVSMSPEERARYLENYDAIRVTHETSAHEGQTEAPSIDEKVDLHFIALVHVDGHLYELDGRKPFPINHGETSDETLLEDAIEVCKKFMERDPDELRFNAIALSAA
In short: as §1

UCHL5 = target: T5, UCHL5 (UniProt Q9Y5K5)
T5 sequence (whole entry): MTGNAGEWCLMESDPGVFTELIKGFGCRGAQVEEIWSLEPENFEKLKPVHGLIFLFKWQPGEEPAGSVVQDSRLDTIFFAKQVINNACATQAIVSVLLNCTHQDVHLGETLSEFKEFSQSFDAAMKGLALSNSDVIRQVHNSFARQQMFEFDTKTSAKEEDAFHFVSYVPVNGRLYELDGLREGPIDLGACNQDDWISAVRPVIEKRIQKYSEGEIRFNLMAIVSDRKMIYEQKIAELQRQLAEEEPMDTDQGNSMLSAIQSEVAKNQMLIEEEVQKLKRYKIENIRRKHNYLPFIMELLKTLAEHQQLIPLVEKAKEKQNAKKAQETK
In short: as §1

USP10 = USP10 (UniProt Q14694)
In short: as §1

USP15 = target: T6, USP15 (UniProt Q9Y4E8)
T6 sequence (whole entry): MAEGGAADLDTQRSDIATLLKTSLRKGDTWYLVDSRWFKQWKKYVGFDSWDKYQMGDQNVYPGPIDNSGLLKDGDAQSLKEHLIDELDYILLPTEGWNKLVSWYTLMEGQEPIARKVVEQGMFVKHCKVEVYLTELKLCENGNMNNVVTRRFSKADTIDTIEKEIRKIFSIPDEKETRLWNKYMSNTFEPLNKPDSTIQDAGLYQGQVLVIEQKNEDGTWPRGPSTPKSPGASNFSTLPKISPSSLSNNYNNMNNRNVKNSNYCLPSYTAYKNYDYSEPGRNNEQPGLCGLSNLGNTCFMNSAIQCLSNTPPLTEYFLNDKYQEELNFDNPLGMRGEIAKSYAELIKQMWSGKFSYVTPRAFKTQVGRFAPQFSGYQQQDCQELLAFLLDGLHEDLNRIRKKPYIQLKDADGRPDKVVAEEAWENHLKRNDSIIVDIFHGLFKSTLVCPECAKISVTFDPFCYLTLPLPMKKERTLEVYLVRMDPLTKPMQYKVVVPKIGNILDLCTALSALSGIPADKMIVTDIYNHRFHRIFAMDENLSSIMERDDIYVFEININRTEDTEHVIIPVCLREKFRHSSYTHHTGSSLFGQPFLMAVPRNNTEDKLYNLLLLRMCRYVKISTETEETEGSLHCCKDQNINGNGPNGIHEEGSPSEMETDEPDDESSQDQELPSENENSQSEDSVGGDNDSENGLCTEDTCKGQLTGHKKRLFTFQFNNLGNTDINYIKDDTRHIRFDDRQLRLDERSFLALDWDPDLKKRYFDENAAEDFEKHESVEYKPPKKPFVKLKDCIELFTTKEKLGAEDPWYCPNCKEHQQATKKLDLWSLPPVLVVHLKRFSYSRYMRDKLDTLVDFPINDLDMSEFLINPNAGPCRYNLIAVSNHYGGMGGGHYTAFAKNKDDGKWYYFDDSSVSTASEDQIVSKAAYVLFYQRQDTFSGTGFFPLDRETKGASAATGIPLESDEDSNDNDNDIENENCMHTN
In short: as §1

USP16 = USP16 (UniProt Q9Y5T5)
In short: as §1

Measured: log2 ratio of Biotin-Ahx-Ub-VS probe labelling

Sequence of UCHL1 (P09936 whole entry, looked up): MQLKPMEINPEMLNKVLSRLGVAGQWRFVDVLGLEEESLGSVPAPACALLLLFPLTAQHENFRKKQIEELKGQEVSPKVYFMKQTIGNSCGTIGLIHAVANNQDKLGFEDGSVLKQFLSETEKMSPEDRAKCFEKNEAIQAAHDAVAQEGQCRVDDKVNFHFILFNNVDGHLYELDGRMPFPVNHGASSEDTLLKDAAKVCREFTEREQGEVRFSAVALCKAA
Sequence of USP16 (Q9Y5T5 whole entry, looked up): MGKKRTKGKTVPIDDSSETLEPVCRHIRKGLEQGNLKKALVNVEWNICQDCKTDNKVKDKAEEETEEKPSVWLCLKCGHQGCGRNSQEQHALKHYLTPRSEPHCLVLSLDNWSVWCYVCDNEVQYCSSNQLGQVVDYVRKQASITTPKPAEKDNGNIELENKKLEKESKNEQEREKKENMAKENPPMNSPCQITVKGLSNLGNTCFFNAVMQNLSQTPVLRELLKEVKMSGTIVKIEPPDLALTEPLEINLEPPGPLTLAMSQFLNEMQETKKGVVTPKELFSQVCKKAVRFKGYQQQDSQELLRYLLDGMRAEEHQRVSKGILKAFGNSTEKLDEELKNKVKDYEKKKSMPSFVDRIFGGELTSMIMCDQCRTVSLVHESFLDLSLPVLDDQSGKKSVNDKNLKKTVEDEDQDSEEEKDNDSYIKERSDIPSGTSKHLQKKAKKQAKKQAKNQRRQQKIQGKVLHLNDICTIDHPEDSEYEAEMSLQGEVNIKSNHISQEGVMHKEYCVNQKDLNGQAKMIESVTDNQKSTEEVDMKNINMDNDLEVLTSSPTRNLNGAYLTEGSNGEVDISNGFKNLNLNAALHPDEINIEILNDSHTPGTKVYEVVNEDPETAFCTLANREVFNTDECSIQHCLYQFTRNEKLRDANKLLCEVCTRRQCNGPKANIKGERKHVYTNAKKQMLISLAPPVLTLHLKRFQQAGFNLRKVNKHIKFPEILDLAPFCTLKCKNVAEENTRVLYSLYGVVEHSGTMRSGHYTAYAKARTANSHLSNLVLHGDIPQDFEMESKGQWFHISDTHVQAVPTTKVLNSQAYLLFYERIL
Sequence of USP10 (Q14694 whole entry): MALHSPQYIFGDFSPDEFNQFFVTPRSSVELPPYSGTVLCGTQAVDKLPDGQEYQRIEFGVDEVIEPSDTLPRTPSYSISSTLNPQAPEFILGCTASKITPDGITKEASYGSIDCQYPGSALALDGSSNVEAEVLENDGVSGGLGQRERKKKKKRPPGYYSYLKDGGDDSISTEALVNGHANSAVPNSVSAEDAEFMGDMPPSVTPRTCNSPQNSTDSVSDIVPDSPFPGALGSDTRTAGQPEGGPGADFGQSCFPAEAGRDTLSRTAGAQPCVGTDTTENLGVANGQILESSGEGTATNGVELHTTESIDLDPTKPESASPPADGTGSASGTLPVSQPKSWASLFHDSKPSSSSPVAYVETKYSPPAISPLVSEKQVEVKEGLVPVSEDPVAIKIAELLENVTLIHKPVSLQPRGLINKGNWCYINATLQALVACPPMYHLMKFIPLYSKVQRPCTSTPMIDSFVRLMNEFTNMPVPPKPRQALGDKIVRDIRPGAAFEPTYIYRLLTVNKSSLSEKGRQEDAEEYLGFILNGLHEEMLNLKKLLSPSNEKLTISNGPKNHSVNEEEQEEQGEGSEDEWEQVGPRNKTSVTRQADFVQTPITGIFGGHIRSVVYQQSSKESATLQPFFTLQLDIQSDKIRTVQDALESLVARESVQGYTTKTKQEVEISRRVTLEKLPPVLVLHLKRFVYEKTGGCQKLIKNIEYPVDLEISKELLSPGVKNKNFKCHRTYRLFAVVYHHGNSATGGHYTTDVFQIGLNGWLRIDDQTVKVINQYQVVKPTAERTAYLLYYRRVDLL

O=C(CCl)N(C1CCCC1)C1CCS(=O)(=O)C1 (stereo not given)
active: UCHL1 -1.47
inactive: OTUD6B -0.0743 | OTUD7B -0.147 | PRPF8 0.17 | PSMD7 0.00755 | UCHL3 0.248 | UCHL5 -0.176 | USP10 -0.0694 | USP15 -0.235 | USP16 -0.121

From the supplement of paper PMC11732987, “Enantioselective OTUD7B fragment discovery through chemoproteomics screening and high-throughput optimisation” (Communications Chemistry, 2025)
